Records with an inconclusive call do not appear. Activity calls are given as the source filed them. The call rests on the fitted dose curve; in most records, active means well fitted curve in the direction sought with a large enough effect; inconclusive means small, poorly fitted or top-dose-only effect, or another doubt; inactive means no such curve, though single readings can be large; an effect the other way counts as inactive or inconclusive.
How the values were obtained:
[1] = molecular target: Metallo-beta-lactamase type 2 (Klebsiella pneumoniae) (UniProt C7C422); assay: qHTS to identify inhibitors of the New Delhi Metallo-beta-lactamase (NDM): assay validation screen against the NCATS LOPAC Collection (AID 1794843); conditions: NDM-1 enzyme, nitrocefin hydrolysis, absorbance 485 nm; series mostly up to 38.4 µM;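 further: nitrocefin turnover by NDM-1 measured as 485 nm absorbance at plateau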
Sequence of Metallo-beta-lactamase type 2 (Klebsiella pneumoniae) (C7C422 whole entry, looked up): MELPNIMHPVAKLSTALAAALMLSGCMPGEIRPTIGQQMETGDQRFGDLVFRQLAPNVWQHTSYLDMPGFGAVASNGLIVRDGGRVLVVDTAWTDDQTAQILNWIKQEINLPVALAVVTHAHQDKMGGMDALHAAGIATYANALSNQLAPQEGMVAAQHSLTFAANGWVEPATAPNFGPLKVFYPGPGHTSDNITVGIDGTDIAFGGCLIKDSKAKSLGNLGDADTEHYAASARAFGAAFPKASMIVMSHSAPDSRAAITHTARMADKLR
In short: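 NDM-1 at 2 nM final in 50 mM HEPES pH 7.0 with 1 uM ZnSO4 and 0.01% Tween20 was preincubated with library compounds in DMSO. Nitrocefin (50 uM stock) was then added, and absorbance at 485 nm was read at the kinetic plateau.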

[2] = molecular target: Glutathione peroxidase 1 (Homo sapiens) (UniProt P07203); assay: Primary qHTS Assay for Inhibitors of Recombinant Selenoprotein Glutathione Peroxidase 1 (GPX1) (AID 1845191); conditions: recombinant GPX1, GR-coupled NADPH fluorescence, 15 min; series mostly up to 48.8 µM; further: nearly all actives have a fitted effect of over 65% in size
Sequence of Glutathione peroxidase 1 (Homo sapiens) (P07203 whole entry, looked up): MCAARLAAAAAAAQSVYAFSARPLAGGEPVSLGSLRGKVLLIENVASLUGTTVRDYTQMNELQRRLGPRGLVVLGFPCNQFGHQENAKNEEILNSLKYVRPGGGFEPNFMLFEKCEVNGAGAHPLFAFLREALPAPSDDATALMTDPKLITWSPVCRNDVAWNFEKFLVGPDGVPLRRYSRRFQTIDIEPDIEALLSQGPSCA
In short: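 10 nM GPX1 + cpd, 30 min RT; start w/ 1 mM GSH, 0.5 mM cumene hydroperoxide, 0.5 mM NADPH, 100 nM GR, 0.01% BSA; buffer 50 mM Tris-HCl pH 7.5, 2 mM EDTA, 150 mM NaCl; Fl 340/450, 0 & 15 min.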

[3] = molecular target: Phospholipid hydroperoxide glutathione peroxidase GPX4 (Homo sapiens) (UniProt P36969); assay: Primary qHTS Assay for Inhibitors of Recombinant Selenoprotein Glutathione Peroxidase 4 (GPX4) (AID 1845192); conditions: recombinant GPX4, GR-coupled NADPH fluorescence, 15 min; series mostly up to 50 µM; further: nearly all actives have a fitted effect of over 65% in size
Sequence of Phospholipid hydroperoxide glutathione peroxidase GPX4 (Homo sapiens) (P36969 whole entry, looked up): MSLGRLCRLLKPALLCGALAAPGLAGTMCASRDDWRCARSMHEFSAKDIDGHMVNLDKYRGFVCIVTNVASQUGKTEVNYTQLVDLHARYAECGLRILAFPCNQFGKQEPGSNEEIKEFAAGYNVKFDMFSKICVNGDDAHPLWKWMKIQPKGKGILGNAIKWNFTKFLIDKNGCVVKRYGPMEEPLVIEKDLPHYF
In short: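 NADPH consumption, followed by fluorescence at 340/450 nm between 0 and 15 min, reports GPX4 activity via coupled glutathione reductase (100 nM). Enzyme 200 nM was pre-exposed to compound 30 min; 0.5 mM cumene hydroperoxide and 1 mM GSH served as substrates.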

Measured: Potency

NC(Cc1cccc(-c2ccccc2CP(=O)(O)O)c1)C(=O)O (stereo not given)
inactive: all assays above

O=c1onc2n1-c1cc(Br)ccc1OC2
inactive: all assays above

Cc1cccc(C(=O)NCN2CCN(c3ccccc3C#N)CC2)c1
inactive: all assays above

CCC(=O)N1CCN(C(=O)c2ccccc2)CC1
inactive: all assays above

CC(C)(C)c1cc(/C=C(\C#N)C(N)=S)cc(C(C)(C)C)c1O
inactive: all assays above
